Vaccinia mCherry – inhibitors of vaccinia virus infection (mCherry reporter signal) | Vaccinia virus mCherry reporter infection, fluorescence | Potency, µM (series often up to 36.5 µM), for the others: at the highest dose activity change, negative = inhibition, hits mostly inhibitors | 310,000 compounds, 0.63% hits | AID 720579; calls by dose curve; tested in A549 cells; also: potency is read from the fitted curve at half-maximal effect; nearly all actives have a fitted effect of over 35% in size
FMDV inh – blocks foot and mouth disease virus; Potency, µM (series often up to 57.9 µM), for inactives: top-dose activity change, negative = inhibition, usual class: inhibitors; 410,000 compounds, 1.2% hits; FMDV antiviral cell-based qHTS; calls by dose curve; tested in HEK293T cells; also: read-out not given here; potency is read from the fitted curve at half-maximal effect; nearly all actives have a fitted effect of over 45% in size
VACV Venus inh – inhibitors of vaccinia virus (Venus reporter) | Potency, µM (top dose mostly 36.5 µM), for inactives: at the top dose activity change, negative = inhibition, actives largely listed as inhibitors | 330,000 compounds, 0.46% hits | Vaccinia virus Venus reporter expression, fluorescence | AID 720580; calls by dose curve; tested in A549 cells; also: potency is read from the fitted curve at half-maximal effect; nearly all actives have a fitted effect of over 30% in size
HCV inh – blocks hepatitis C virus. Potency, µM (series often up to 41.8 µM), for the others: at the top dose activity change, negative = inhibition, hits mostly inhibitors. Huh7.5.1 HCVcc-Cre infection, luciferase reporter, 44 h. AID 651820. 340,000 compounds, 3.4% hits; active = well fitted inhibition curve with a large enough effect; inconclusive = small, poorly fitted or top-dose-only effect, or another doubt; inactive = no such curve, though single readings can be large or run the other way; also: potency is read from the fitted curve at half-maximal effect
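HCVcc-Cre virus at an moi near 0.5 was added right after compound to cells cultured 4 h from seeding (1,000 cells/well). Luciferase activity was determined 44 h later, 15 min after substrate addition at RT.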
HCMV antiviral – human cytomegalovirus inhibition. activity change, negative = inhibition, % at 57.5 µM. HFF cells, HCMV-luciferase reporter, 72 h; hits give low values. 410,000 compounds, 4.5% hits; in the data active = activity change below about -60%; inconclusive = no clear call, values can overlap the other calls; inactive = above about -39%
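After 16 h attachment at 37C, HFF cells received test compound and HCMV-luciferase (1 PFU/cell); reporter luminescence read 72 h later, data normalized against buffer-only and known inhibitor Salinomycin.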
* = called active by the depositor; ! = a repeat was not active; [ ] = remark or other dose. Shown are actives, neighbours in structure and some others; about 7.3% of the full set was active somewhere. % is scaled to controls: 0 for no effect and ±100 for the full control effect.

How did Cc1cccc(-n2c(=O)c3c(c4cc(C)ccc4n3C)n(CC(=O)NCC3CCCO3)c2=O)c1 (centres undefined) do in these assays?
Vaccinia mCherry: -5%; FMDV inh: 0%; VACV Venus inh: -12%; HCMV antiviral: -106*

How did CC(=O)c1c(C)[nH]c(C(=O)OCc2c(F)cccc2Cl)c1C do in these assays?
Vaccinia mCherry: inconclusive; FMDV inh: inconclusive; VACV Venus inh: -28%; HCV inh: 10µM*; HCMV antiviral: -62*

What do the screens show for `Cc1ccc(-c2cn3c(n2)sc2cc(C(=O)NCCCN4CCCCC4)ccc23)cc1`?
Vaccinia mCherry: 11µM*; FMDV inh: 27%; VACV Venus inh: 8.9µM*

How did COc1ccc(N2C(N)=NC(N)=NC23CCCC3)cc1 do in these assays?
FMDV inh: -13%; VACV Venus inh: inconclusive; HCV inh: 12%; HCMV antiviral: -39

What do the screens show for `CCCNC(=O)N1[C@H]2CC[C@@H]1C(C(=O)OC)=C(c1ccc(-c3ccccc3)c(F)c1)C2`?
Vaccinia mCherry: inconclusive; FMDV inh: inconclusive; VACV Venus inh: inconclusive; HCV inh: 7.9µM*; HCMV antiviral: 10

What do the screens show for `COc1ccc2c(c1)CCc1c(C(=O)Nc3c(C)nn(Cc4ccccc4)c3C)noc1-2`?
Vaccinia mCherry: inconclusive; FMDV inh: 28µM*; VACV Venus inh: inconclusive; HCV inh: 8.9µM*; HCMV antiviral: -67*!

What do the screens show for `CCCC(=O)Nc1nnc(S(=O)(=O)N(C)Cc2ccc(Cl)cc2)s1`?
Vaccinia mCherry: -3%; FMDV inh: 11%; VACV Venus inh: -8%; HCMV antiviral: 0

What do the screens show for `Cc1ccccc1-n1c(/C=C/c2ccccn2)nc2ccccc2c1=O`?
Vaccinia mCherry: inconclusive; FMDV inh: 0%; VACV Venus inh: inconclusive; HCV inh: -23%; HCMV antiviral: -102*

Results for N#Cc1ccc(Oc2nc(C#N)cc(-c3ccccc3)n2)cc1 ?
Vaccinia mCherry: -10%; FMDV inh: 11µM*; VACV Venus inh: -21%; HCV inh: -12%; HCMV antiviral: inconclusive

Results for COc1cc(-c2cc(C)c3c(OC)ccc(OC)c3n2)cc2c1OCCN(C(=O)C(C)c1n[nH]c(=O)c3ccccc13)C2 (centres undefined) ?
Vaccinia mCherry: -11%; FMDV inh: -8%; VACV Venus inh: -4%

How did CCC(=O)C1=C(c2ccc(Cl)cc2)N(C(=O)CC)n2c(C)nnc2S1 do in these assays?
Vaccinia mCherry: inactive[7.34 µM]; FMDV inh: 0%; VACV Venus inh: -13%[7.34 µM]; HCMV antiviral: -99*

How did CC1=C(C(=O)Nc2ccc(Cl)cc2)C2(CCCCC2)C(C(N)=O)C(=S)N1 (centres undefined) do in these assays?
HCV inh: 0%; HCMV antiviral: inconclusive

What do the screens show for `OCC1OC(n2cnc3c(NCc4ccco4)ncnc32)C(O)C1O` (centres undefined)?
Vaccinia mCherry: inconclusive; FMDV inh: -16%; VACV Venus inh: inconclusive; HCV inh: inconclusive; HCMV antiviral: -81*

How did Cc1cccn2cc(-c3ccc(NC(=O)Cc4ccccc4)cc3)nc12 do in these assays?
Vaccinia mCherry: -22%; FMDV inh: -30%; VACV Venus inh: inconclusive; HCV inh: 0%; HCMV antiviral: -8

How did CCOC(=O)c1c(C)n(C)c2ccc(OCC(O)Cn3c(C)nc4ccccc43)cc12 (centres undefined) do in these assays?
FMDV inh: 18µM*; HCV inh: 10µM*; HCMV antiviral: -60*

Results for CC(=O)N1CCN(c2nnnn2-c2ccccc2)CC1 ?
Vaccinia mCherry: -13%; FMDV inh: -9%; VACV Venus inh: -6%; HCV inh: 10%; HCMV antiviral: 5

What do the screens show for `COc1ccc(NS(=O)(=O)c2ccc3c(c2)CC(C)N3C(=O)C2CCC2)cc1OC` (centres undefined)?
Vaccinia mCherry: -24%; FMDV inh: inconclusive; VACV Venus inh: -25%; HCMV antiviral: -78*

How did OCCCNc1cc(-c2ccnc(Nc3cccc(Cl)c3)n2)ccn1 do in these assays?
Vaccinia mCherry: inconclusive; FMDV inh: inconclusive; VACV Venus inh: 1µM*; HCV inh: 2µM*; HCMV antiviral: -97*

How did O=C(Nc1nccs1)c1cccc(S(=O)(=O)N2CCOCC2)c1 do in these assays?
FMDV inh: -19%; VACV Venus inh: -20%; HCV inh: 12%; HCMV antiviral: -15

Results for CCOC(=O)c1c(C)n(C)c2ccc(OCC(O)CN3CCN(C)CC3)cc12 (centres undefined) ?
Vaccinia mCherry: -4%; FMDV inh: -29%; VACV Venus inh: -10%; HCV inh: -9%; HCMV antiviral: 42

How did O=C(OCc1cccc(C(F)(F)F)c1)c1cc(S(=O)(=O)N2CCOCC2)ccc1F do in these assays?
Vaccinia mCherry: -10%; FMDV inh: inconclusive; VACV Venus inh: -21%; HCV inh: 10µM*; HCMV antiviral: -10

How did COCCCn1c(SCC(=O)NC2CCCCC2)nc2ccccc2c1=O do in these assays?
Vaccinia mCherry: -3%; FMDV inh: 12%; VACV Venus inh: -4%; HCV inh: -19%; HCMV antiviral: -6

Results for O=C(CCC(=O)N(CC(=O)NC1CCCC1)Cc1ccccc1Cl)Nc1nccs1 ?
Vaccinia mCherry: -11%; FMDV inh: -6%; VACV Venus inh: 7%; HCV inh: 5%; HCMV antiviral: -7

Results for O=C(CCNC(=O)c1ccc(Cl)cc1)Nc1ccccc1N1CCCC1 ?
Vaccinia mCherry: -20%; FMDV inh: -7%; VACV Venus inh: -2%; HCV inh: 7%; HCMV antiviral: -31

How did O=S(=O)(c1ccc(Cl)cc1)c1nc(-c2cccs2)oc1N1CCCCC1 do in these assays?
Vaccinia mCherry: -20%; FMDV inh: 18%; VACV Venus inh: 1%; HCMV antiviral: 9

Results for Cc1ccccc1-n1c(/C=C/c2ccc(O)cc2)nc2ccccc2c1=O ?
Vaccinia mCherry: -29%; FMDV inh: -11%; VACV Venus inh: -8%; HCMV antiviral: -92*

Results for O=C(O)c1ccccc1C(=O)Nc1ccc(-n2ccc(C(F)(F)F)n2)cc1 ?
Vaccinia mCherry: inactive; FMDV inh: 10%; VACV Venus inh: -23%; HCV inh: -1%; HCMV antiviral: 0

Results for COc1ccc(-c2ccc3c(c2)CN(c2cccc(Cl)c2)Cc2cnnn2-3)cc1 ?
Vaccinia mCherry: inactive; FMDV inh: -17%; VACV Venus inh: -2%; HCMV antiviral: -102*

How did COc1cccc(C2=CC(c3ccccc3F)n3ncc(C(=O)Nc4ccc(F)cc4)c3N2)c1 (centres undefined) do in these assays?
Vaccinia mCherry: inconclusive; FMDV inh: -30%; VACV Venus inh: -16%; HCMV antiviral: -32

Source: PubChem (National Center for Advancing Translational Sciences (NCATS))
